Each structure is given as a SMILES string. Hit rate of the full screen: of about 65,000 compounds, about 2,100 (3.2%) showed an effect of 50% or more. The median lay at about -52%. The sample as a whole holds a higher share of strong results than the screen did.

For the test, the system named is Plasmodium falciparum. Briefly: Screen against P. falciparum Asexual Blood Stage (ABS), at 5uM. The class given is functional, Dd2. Particulars: tested at 5 uM.
In the case of `O=C(c1ccnc(-n2cnnc2)c1)N1CCCC2(CCNC2)C1` (stereo unspecified), the INHIBITION is listed as -120%.
In the case of `Nc1ncccc1CN1C[C@H]2OC(=O)N(Cc3ccccn3)[C@H]2C1`, the INHIBITION was -117%.
For the compound `Cc1cnc(N2CCN(C)c3ncccc3C2)nc1`, the INHIBITION is given as -91.5%.
The figure for `CC(Cc1cccc(F)c1)NCc1cnc(N2CCN(C)CC2)nc1` (stereo unspecified) is 67.6%.
With `Cc1cccc(-c2ncc(CNC(C)Cc3ccncc3)cn2)c1` (stereo unspecified), the INHIBITION is recorded as -115%.
For the compound `Fc1cnc(N2C[C@H]3CN(Cc4cccc(F)c4)C[C@H]3C2)nc1`, the INHIBITION turned out to be 21.5%.
For the compound `CN1CCN(c2ncc(CNCCCc3cccc(F)c3)cn2)CC1`, the INHIBITION is listed as 71.5%.
Consider `CNC(=O)[C@@H]1C[C@H]2CN(c3ncccn3)C[C@H]2N1C(C)C`, for which the INHIBITION is reported as -98%.
On to `Cc1noc(C)c1CN1CCO[C@H]2CN(C(=O)N3CCCC3)C[C@H]21`, for which the INHIBITION is -14.9%.
Take `O=C(C1CCCO1)N1CCC2(CC1)CNCCO2` (stereo unspecified): the INHIBITION is listed as -75.2%.
As for `CNC(=O)CN1CCO[C@H]2CN(CC3CC3)C[C@H]21`, the INHIBITION was -76.5%.
The same measure for `Cn1cc(CN2C[C@H]3CN(c4cncnc4)C(=O)[C@H]3C2)cn1`: -44.8%.
Take `CC(C)C(CNCc1cccc2c1OCO2)N1CCOCC1` (stereo unspecified): the INHIBITION amounted to 76%.
Regarding `CNC(=O)[C@H]1C[C@@H]2CN(C(=O)c3ccncc3F)C[C@@H]2N1C`, the INHIBITION was -96.9%.
As to `CN1CC[C@@H]2OC[C@H](C(=O)N(C)Cc3ccccn3)C[C@@H]2C1`, the INHIBITION is -138%.
The figure for `CN1CC[C@H](N(Cc2ccccc2)Cc2ccccc2)C[C@H](O)C1` is 72.1%; for `CN1CC[C@H](N(Cc2ccccc2)CC2CC2)C[C@H](O)C1` it is 80.8%; for `Cc1nc(CC(=O)N2CCCC(N(C)Cc3ccccc3)C2)cs1` (stereo unspecified) it is -55.85%.
Take `Cc1noc(C)c1CN1C[C@@H]2OCCN(Cc3cnn(C)c3)[C@@H]2C1`: the INHIBITION was -2.02%.
The figure for `O=C(Cc1csc(-c2ccco2)n1)N1CCN(CCO)CC1` is -30.8%; for `Cc1ccc(CN2CC[C@H]3[C@H]2CC(=O)N3c2cccnc2)o1` it is -38.1%; for `CN(C)CCNC(=O)CCn1ncc2c(Cl)cccc21` it is 71%.
For `Cn1cc(C2=CCN(CCC(=O)NCc3ccc(Cl)cc3)CC2)cn1`, the INHIBITION worked out at 5%.
The figure for `Cc1cc(CN2CC[C@H]3C[C@H](C)O[C@@H]3C2)no1` is -86.2%.
The figure for `Cc1c(CC(=O)N2CCN(C(C)C)CC2)nnn1-c1ccccc1` is -40.6%.
Turning to `CN1CCCC1CCn1ccnc1-c1nc2ccccc2[nH]1` (stereo unspecified), the INHIBITION was found to be 72.2%.
For `O=C1[C@H]2CN(Cc3ccccc3)C[C@H]2CN1c1cncnc1`, the INHIBITION is -76.5%.
As for `Cc1ccc(OCC(=O)N2CCN[C@H]3CS(=O)(=O)C[C@H]32)cn1`, the INHIBITION is listed as -103%.
Take `Cc1cccc(CN2CC[C@@H]3[C@@H]2CCN3Cc2cccs2)n1`: the INHIBITION came out at 29.9%.
Regarding `COCCN1CCO[C@H]2CCN(C(=O)c3ccnnc3)CC[C@@H]21`, the INHIBITION is listed as -39.1%.
As for `CCc1cc(CNCc2ccccc2N(C)C2CCN(C)CC2)on1`, the INHIBITION was determined as 74.5%.
`CCc1cc(CN(C)C(=O)CN2CC(Cc3ccccc3)CC2=O)on1` (stereo unspecified): the INHIBITION is -126%.
The figure for `Cc1noc(C)c1CNCc1ccccc1N(C)C1CCN(C)CC1` is 73.6%; for `CC(C)N1CCc2c(CN(C)Cc3ccco3)cncc2C1` it is -16.1%; for `CN1CCC(N(C)c2ccccc2CNCc2ccco2)CC1` it is 85.9%.
The same measure for `CN(C)CCN1CCN(Cc2ccco2)Cc2cccnc21`: 11.9%; for `Cc1noc(C)c1CN(C)C(=O)CN1CC(c2ccccc2)CC1=O` (stereo unspecified): -83.2%; for `Cc1noc(C)c1CN1CCN(C)c2ncccc2C1`: -31.9%.
With `CCc1cc(CN(C)C(=O)CN2CC(c3ccccc3)CC2=O)on1` (stereo unspecified), the INHIBITION was -13.6%.
Take `CC(C)=CCN1C(=O)[C@@H]2CC[C@H]1CN(Cc1cccnc1N)C2`: the INHIBITION is -11.1%.
In the case of `CC1CN(C)CCN1C(=O)Cc1cc(Cl)c2c(c1)OCCO2` (stereo unspecified), the INHIBITION was -23.7%.
The same measure for `CCc1noc(CN2CCOC3(CCCC3)C2)n1`: -159%; for `c1cc(CN2C[C@@H]3OCCN(CCN4CCCC4)[C@@H]3C2)ccn1`: -104%; for `Cc1[nH]c2c(C)cccc2c1CC(=O)N(C)CCN(C)C`: 46.3%.
The same measure for `Cc1ccc2c(CC(=O)N(C)CCN(C)C)c(C)[nH]c2c1C`: -86.5%; for `Cc1cc(C)c2[nH]c(C)c(CC(=O)N(C)CCN(C)C)c2c1`: 61.9%; for `N#Cc1ccc(C(=O)NS(=O)(=O)c2ccc(C#N)c(Cl)c2)cc1`: -1%.
For `COc1cccc(CNc2cc(C)nc(-c3ccncc3)n2)c1OC`, the INHIBITION is listed as 89.3%.
Turning to `FC(F)(F)c1cc(-c2cccs2)nc(N2CCN3CCCC3C2)n1` (stereo unspecified), the INHIBITION was -47.6%.
For the compound `Cc1cc(C(F)(F)F)nc(N2CCN3CCCC3C2)n1` (stereo unspecified), the INHIBITION is given as -144%.
Consider `CCc1ccc(-c2cc(C(F)(F)F)nc(N3CCC(N)CC3)n2)cc1`, for which the INHIBITION is 82.4%.

The values are drawn from ChEMBL document CHEMBL4513216, “Probing the Open Global Health Chemical Diversity Library for Multistage-Active Starting Points for Next-Generation Antimalarials” (ACS Infect Dis, 2020).
